Assay [1] concerns the target Tyrosine-protein kinase CSK (Homo sapiens) (UniProt P41240). To be noted: at 1 µM.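 Also: each value is an averaged inhibition reading.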
The target of assay [2] is T1, Discoidin domain-containing receptor 2 (Homo sapiens) (UniProt Q16832).
T1 sequence (whole entry): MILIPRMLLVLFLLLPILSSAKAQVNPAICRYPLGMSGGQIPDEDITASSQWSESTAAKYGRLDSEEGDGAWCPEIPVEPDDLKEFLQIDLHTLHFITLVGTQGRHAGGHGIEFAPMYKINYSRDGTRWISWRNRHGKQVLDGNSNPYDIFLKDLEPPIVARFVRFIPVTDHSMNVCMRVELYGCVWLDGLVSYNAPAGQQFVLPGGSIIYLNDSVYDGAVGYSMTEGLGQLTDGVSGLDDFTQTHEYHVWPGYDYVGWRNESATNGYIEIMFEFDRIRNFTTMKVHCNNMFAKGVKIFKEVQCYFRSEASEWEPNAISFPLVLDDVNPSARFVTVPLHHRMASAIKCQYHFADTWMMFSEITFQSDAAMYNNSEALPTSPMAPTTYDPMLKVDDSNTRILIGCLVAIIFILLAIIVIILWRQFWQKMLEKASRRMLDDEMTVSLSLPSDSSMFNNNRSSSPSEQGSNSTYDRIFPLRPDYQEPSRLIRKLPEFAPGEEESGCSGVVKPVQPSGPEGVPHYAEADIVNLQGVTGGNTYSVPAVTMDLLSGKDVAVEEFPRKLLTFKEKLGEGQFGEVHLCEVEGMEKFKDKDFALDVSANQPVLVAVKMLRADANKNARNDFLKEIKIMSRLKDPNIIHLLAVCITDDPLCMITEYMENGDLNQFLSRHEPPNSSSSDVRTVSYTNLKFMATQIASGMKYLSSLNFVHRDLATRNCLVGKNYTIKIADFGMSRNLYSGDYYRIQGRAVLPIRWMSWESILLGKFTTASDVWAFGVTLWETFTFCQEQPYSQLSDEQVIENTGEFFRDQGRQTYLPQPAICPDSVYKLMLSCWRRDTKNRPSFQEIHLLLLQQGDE
To be noted: at 0.1 µM.

Assay [3] concerns the target T1, Discoidin domain-containing receptor 2 (Homo sapiens). Conditions: at 1 µM.
Assay [4] deals with Epidermal growth factor receptor (Homo sapiens) (UniProt P00533). Conditions: at 0.1 µM.
The target is the same in assay [5]. To be noted: at 1 µM.
For assay [6], the system named is Epidermal growth factor receptor (Homo sapiens), P00533 [L858R]. Conditions: at 0.1 µM.
The test system is the same in assay [7]. To be noted: at 1 µM.
Assay [8] concerns Epidermal growth factor receptor (Homo sapiens), P00533 [L861Q]. To be noted: at 0.1 µM.
Assay [9] has the same test system. Conditions: at 1 µM.
Assay [10] has as its system Epidermal growth factor receptor (Homo sapiens), P00533 [T790M]. To be noted: at 0.1 µM.
Assay [11] shares this test system. Conditions: at 1 µM.
Assay [12] deals with Epidermal growth factor receptor (Homo sapiens), P00533 [L858R,T790M]. To be noted: at 0.1 µM.
Assay [13] has the same test system. To be noted: at 1 µM.
The target of assay [14] is Ephrin type-A receptor 2 (Homo sapiens) (UniProt P29317). To be noted: at 0.1 µM.
For assay [15] the target is unchanged. To be noted: at 1 µM.
Assay [16] addresses T2, Ephrin type-A receptor 3 (Homo sapiens) (UniProt P29320).
T2 sequence (whole entry): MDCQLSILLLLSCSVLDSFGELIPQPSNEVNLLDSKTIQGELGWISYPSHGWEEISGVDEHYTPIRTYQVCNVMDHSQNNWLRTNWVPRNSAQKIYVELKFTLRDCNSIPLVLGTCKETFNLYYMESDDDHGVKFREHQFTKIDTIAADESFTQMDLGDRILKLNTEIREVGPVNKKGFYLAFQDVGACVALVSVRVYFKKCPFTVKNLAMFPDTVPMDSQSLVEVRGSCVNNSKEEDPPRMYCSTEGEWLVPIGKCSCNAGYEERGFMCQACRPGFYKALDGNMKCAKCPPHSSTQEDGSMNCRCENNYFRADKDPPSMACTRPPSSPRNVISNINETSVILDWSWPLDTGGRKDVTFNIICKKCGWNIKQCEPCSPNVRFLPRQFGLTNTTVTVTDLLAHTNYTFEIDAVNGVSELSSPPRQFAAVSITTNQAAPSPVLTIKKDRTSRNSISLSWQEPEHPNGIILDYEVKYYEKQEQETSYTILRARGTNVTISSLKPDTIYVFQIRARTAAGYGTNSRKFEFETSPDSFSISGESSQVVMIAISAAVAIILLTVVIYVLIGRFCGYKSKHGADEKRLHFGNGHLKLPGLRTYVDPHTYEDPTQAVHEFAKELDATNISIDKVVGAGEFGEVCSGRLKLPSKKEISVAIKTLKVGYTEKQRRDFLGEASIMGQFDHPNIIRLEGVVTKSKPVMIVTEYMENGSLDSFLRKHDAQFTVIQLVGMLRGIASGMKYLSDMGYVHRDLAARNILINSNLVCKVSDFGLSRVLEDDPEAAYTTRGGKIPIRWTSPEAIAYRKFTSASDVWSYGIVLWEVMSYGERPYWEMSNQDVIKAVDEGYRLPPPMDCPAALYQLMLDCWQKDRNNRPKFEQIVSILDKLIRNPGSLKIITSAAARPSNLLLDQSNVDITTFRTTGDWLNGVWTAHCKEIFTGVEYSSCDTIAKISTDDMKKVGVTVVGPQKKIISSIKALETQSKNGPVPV
Conditions: at 0.1 µM.

For assay [17], the target named is T2, Ephrin type-A receptor 3 (Homo sapiens). To be noted: at 1 µM.
Assay [18] has as its target Ephrin type-A receptor 4 (Homo sapiens) (UniProt P54764). Conditions: at 0.1 µM.
Assay [19] has the same target. Conditions: at 1 µM.
Assay [20] addresses T3, Ephrin type-B receptor 2 (Homo sapiens) (UniProt P29323).
T3 sequence (whole entry): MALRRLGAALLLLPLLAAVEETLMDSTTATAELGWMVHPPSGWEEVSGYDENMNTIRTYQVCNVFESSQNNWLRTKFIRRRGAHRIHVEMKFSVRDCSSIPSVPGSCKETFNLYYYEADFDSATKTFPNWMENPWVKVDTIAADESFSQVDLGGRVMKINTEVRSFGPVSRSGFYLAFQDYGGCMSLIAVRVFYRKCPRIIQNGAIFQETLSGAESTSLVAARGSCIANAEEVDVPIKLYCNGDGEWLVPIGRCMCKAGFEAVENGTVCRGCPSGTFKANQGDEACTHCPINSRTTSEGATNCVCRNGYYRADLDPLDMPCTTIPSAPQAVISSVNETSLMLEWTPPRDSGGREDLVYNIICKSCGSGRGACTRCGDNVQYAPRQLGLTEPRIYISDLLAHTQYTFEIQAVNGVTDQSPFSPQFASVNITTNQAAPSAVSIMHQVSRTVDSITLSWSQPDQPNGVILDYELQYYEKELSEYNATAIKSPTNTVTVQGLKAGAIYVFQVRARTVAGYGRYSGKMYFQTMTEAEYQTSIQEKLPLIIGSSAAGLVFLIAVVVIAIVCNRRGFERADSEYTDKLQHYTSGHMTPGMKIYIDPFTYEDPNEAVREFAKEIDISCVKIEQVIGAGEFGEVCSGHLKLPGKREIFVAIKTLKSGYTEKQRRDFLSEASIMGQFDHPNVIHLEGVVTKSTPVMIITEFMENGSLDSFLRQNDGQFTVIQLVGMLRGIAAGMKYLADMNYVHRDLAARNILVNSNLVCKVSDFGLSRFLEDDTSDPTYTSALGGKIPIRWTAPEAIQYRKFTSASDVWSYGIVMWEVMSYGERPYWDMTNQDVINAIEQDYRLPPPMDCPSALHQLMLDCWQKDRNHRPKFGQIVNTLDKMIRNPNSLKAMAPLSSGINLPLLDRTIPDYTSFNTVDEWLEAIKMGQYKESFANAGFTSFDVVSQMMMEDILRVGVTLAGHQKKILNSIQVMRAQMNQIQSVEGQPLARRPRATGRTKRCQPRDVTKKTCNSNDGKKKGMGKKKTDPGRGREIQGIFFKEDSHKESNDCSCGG
To be noted: at 0.1 µM.

Tyrosine-protein kinase CSK (Homo sapiens), sequence (P41240 2-450 limits assumed): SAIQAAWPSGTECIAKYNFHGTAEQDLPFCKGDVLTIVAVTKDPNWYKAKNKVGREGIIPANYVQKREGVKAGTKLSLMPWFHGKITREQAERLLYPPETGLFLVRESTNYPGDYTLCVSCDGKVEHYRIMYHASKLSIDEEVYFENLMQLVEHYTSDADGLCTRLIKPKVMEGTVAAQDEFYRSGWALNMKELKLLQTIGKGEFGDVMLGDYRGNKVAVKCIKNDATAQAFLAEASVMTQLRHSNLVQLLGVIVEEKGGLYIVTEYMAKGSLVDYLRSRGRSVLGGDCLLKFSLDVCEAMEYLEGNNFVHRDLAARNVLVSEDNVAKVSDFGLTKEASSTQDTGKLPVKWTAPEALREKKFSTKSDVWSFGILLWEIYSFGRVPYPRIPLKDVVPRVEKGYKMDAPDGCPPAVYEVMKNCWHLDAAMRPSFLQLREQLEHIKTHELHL
Ephrin type-A receptor 4 (Homo sapiens), sequence (P54764 whole entry): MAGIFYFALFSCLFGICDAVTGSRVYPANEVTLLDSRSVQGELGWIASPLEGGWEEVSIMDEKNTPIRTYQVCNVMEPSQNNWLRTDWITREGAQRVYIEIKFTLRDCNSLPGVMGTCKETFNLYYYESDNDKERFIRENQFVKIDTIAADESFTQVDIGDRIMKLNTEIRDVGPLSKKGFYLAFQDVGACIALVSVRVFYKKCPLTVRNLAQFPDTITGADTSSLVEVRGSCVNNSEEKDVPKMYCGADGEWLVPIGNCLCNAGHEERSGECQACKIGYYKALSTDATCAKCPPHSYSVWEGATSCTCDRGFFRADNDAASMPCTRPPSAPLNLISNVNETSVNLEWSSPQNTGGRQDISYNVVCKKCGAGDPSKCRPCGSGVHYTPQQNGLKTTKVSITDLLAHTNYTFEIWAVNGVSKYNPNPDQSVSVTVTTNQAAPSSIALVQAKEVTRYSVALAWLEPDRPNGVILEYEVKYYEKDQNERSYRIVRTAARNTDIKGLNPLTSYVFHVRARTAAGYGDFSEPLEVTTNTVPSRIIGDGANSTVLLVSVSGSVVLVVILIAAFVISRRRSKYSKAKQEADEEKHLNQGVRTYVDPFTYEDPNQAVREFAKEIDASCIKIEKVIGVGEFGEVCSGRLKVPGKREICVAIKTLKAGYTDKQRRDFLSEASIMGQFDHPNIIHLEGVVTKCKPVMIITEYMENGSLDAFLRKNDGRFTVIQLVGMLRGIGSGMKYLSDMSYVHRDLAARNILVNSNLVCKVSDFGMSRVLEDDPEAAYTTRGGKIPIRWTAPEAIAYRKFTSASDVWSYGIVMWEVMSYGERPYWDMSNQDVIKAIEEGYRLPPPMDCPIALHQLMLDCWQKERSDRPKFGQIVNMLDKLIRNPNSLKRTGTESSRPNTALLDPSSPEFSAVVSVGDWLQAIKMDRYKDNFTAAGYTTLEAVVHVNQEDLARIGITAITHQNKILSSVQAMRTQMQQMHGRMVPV
Epidermal growth factor receptor (Homo sapiens), sequence (P00533 whole entry): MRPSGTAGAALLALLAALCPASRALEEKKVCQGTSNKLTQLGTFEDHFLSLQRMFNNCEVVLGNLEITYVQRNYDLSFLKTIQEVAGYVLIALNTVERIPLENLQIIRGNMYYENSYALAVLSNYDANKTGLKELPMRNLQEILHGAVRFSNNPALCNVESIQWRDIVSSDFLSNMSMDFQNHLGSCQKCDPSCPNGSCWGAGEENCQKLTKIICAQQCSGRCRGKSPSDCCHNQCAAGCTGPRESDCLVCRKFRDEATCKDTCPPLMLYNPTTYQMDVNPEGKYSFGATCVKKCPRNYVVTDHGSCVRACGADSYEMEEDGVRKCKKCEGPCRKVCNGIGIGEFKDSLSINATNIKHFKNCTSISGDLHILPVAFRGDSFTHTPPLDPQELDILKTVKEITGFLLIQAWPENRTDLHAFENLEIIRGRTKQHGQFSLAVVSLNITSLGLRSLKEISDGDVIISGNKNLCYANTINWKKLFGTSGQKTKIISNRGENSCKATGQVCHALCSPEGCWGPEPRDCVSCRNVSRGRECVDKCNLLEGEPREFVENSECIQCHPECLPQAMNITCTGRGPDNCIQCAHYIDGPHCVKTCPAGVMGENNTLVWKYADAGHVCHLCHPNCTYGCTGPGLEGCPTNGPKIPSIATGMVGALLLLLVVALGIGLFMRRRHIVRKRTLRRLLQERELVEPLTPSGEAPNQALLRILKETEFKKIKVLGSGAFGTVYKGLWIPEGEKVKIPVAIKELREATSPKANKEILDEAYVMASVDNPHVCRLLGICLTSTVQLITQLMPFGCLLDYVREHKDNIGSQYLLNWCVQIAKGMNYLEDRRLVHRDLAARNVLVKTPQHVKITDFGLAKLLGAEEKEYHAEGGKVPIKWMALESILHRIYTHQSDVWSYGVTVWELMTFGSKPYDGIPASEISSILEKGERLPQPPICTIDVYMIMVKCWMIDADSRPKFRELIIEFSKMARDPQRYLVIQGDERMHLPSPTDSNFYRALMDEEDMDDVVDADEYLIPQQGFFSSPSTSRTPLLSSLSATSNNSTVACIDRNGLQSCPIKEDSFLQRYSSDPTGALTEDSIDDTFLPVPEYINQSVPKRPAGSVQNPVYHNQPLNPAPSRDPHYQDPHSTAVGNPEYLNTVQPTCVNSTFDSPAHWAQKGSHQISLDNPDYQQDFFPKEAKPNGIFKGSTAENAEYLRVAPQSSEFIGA
Epidermal growth factor receptor (Homo sapiens), P00533 [L858R,T790M], sequence (P00533 whole entry T790M/L858R, looked up): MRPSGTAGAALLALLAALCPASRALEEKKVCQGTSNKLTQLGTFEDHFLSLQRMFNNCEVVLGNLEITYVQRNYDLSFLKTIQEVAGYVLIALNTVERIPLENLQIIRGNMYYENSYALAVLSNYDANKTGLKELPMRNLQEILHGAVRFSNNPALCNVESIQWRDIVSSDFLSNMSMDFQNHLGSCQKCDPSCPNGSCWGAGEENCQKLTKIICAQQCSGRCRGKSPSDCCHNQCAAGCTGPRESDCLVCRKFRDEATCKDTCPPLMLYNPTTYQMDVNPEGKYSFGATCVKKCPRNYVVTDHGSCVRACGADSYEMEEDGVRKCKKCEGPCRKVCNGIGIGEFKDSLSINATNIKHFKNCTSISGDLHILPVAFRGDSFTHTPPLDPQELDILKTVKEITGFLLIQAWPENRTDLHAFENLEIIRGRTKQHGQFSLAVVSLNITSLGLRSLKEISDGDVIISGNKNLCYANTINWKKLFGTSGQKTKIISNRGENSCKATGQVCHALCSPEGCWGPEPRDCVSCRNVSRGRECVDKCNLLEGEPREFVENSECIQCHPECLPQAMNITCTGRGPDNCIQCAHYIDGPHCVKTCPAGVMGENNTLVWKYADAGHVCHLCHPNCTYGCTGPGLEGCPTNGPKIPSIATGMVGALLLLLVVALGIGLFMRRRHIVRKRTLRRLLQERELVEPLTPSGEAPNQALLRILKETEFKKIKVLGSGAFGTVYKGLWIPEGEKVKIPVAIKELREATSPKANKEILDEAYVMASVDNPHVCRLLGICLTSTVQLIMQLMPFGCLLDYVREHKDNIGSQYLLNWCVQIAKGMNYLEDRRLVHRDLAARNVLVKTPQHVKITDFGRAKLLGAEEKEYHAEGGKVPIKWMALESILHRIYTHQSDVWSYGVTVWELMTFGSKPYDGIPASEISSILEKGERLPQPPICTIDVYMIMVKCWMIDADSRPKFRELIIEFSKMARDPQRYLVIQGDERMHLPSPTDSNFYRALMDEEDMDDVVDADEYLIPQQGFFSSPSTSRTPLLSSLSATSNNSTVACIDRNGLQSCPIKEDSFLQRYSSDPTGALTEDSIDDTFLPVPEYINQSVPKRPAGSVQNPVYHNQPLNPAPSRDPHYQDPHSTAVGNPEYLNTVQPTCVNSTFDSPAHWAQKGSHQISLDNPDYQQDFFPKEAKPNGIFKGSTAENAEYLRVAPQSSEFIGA
Epidermal growth factor receptor (Homo sapiens), P00533 [L861Q], sequence (P00533 whole entry L861Q): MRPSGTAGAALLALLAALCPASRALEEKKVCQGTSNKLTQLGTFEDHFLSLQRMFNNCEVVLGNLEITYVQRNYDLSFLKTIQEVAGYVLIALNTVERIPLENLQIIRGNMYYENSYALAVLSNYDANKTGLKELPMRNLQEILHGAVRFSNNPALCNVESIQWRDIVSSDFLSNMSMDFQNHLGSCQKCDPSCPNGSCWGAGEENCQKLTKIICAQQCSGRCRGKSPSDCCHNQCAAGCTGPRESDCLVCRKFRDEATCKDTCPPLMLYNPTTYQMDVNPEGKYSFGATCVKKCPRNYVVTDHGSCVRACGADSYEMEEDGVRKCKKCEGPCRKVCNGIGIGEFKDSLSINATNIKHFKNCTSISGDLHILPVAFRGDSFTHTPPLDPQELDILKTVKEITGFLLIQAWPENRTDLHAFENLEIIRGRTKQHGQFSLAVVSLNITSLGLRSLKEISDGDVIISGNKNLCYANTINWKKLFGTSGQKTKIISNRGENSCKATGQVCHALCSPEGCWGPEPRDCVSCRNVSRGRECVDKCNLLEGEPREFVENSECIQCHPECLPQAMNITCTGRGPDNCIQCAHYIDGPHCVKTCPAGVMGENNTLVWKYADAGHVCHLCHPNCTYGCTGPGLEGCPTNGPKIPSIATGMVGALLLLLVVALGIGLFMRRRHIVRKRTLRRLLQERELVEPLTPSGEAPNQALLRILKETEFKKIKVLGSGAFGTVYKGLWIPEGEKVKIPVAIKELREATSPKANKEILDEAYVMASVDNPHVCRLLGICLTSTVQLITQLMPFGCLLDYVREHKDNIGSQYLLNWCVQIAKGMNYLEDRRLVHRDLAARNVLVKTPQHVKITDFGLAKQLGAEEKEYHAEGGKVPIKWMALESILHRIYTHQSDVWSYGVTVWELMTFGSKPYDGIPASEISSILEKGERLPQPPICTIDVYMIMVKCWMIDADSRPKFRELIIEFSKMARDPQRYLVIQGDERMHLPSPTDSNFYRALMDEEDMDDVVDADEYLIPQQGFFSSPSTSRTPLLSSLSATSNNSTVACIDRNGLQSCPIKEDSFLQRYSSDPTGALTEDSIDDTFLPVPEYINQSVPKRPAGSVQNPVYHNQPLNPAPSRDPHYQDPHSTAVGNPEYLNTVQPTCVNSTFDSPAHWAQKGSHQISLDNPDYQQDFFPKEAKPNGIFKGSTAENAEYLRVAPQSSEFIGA

In the case of `CS(=O)(=O)CCNCc1ccc(-c2ccc3ncnc(Nc4ccc(OCc5ccccc5)c(C(F)(F)F)c4)c3c2)o1`, the inhibition in assay [1] came to 3.7%; in assay [2] it was 1.76%; in assay [3] it was 1.84%; in assay [4], 12.5%; in assay [5], 71.2%; in assay [6] it was 9.52%. Further, the inhibition in [7] is 50.1%; in assay [8], 17.8%; in assay [9] it was 41.7%; in assay [10], 2.35%; in assay [11] it was 2.12%; in assay [12], 3.43%. Further, the inhibition in assay [13] is 0.97%; in [14] it was 2.24%; in assay [15] it was 0.59%; in [16] it was 8.45%; in assay [17], 2.73%; in assay [18], 6.33%. In addition, the inhibition in assay [19] was 7.84%; in assay [20], 7.71%.
Regarding `COc1ccc(-c2cc3c(N)ncnc3o2)cc1`, the inhibition is -0.98% in assay [1]; -0.42% in [2]; 0.02% in [3]; 0.82% in [4]; 2% in [5]; 0.82% in assay [6]. Moreover, the inhibition was -0.02% in assay [7]; -0.61% in assay [8]; -1.15% in [9]; -2.23% in assay [10]; -2.06% in assay [11]; -0.41% in assay [12]. For the same molecule, the inhibition in assay [13] was -0.81%; in assay [14], -3.93%; in assay [15], -2.53%; in [16] it was -3.56%; in assay [17], -2.59%; in assay [18] it was -2.85%. Moreover, the inhibition in assay [19] was 1.4%; in assay [20] it was -3.46%.
With `N#Cc1c(NC(=O)CN2CCOCC2)sc2c1CCCC2`, the inhibition in assay [1] is 3.68%; in [2], 2.2%; in [3] it was 2.97%; in assay [4] it was 0.55%; in assay [5], -0.79%; in [6], 3.01%. Moreover, the inhibition in assay [7] came to 4.14%; in assay [8], 3.34%; in [9], 3.29%; in assay [10], 3.11%; in assay [11], 4.76%; in assay [12], 2.42%. Further, the inhibition in [13] was 4.77%; in assay [14], 1.79%; in assay [15], 1.43%; in assay [16] it was 5.54%; in assay [17] it was 6.42%; in assay [18], 7.58%. In addition, the inhibition turned out to be 13.1% in assay [19] and 8.79% in [20].
In the case of `CCn1c(-c2nonc2N)nc2cnc(Oc3cccc(NC(=O)c4ccc(N(C)C)cc4)c3)cc21`, the inhibition in [1] was -0.54%; in assay [2] it was 1.4%; in [3] it was 1.45%; in assay [4], 2.76%; in [5], 1.68%; in assay [6] it was 1.49%. The inhibition in [7] was 1.2%; in [8], 1.12%; in assay [9] it was -0.57%; in [10] it was 0.09%; in assay [11] it was 0.52%; in [12] it was -1.54%. Further, the inhibition in assay [13] was -0.4%; in assay [14], -2.08%; in [15], -3.39%; in assay [16] it was 2.26%; in assay [17] it was 4.01%; in [18], 4.68%. The inhibition is -0.31% in [19] and 5.07% in assay [20].
With `CCCN(CCS(C)(=O)=O)Cc1ccc(-c2ccc3ncnc(Nc4ccc(OCc5cccc(F)c5)c(Cl)c4)c3c2)o1`, the inhibition in assay [1] stood at 5.5%; in assay [2] it was 1.06%; in [3], 1.68%; in assay [4], 77.6%; in assay [5], 78.4%; in assay [6], 53.4%. For the same molecule, the inhibition was 95% in assay [7]; 53% in assay [8]; 88.2% in assay [9]; 2.23% in [10]; 8.75% in [11]; -1% in assay [12]. The inhibition in [13] is 3.75%; in [14], -2.13%; in [15], -0.4%; in assay [16], 2.56%; in [17], 2.25%; in [18], 5.97%. The inhibition amounted to 5.71% in assay [19] and 4.71% in assay [20].
Take `Fc1ccc(-c2nn3ccccc3c2-c2ccncc2)cc1`: the inhibition in assay [1] was 2.22%; in [2], 1.72%; in assay [3], 5.54%; in assay [14], -1.52%; in assay [15], -1.41%; in [16] it was 3.94%. In addition, the inhibition worked out at 5.1% in assay [17], 5.14% in assay [18], 11.7% in assay [19] and 5.2% in [20].
For the molecule `Cc1ccc(O)cc1Nc1ccnc2cc(-c3ccccn3)ccc12`, the inhibition in assay [1] worked out at 57.1%; in [2], 20.3%; in assay [3] it was 74%; in assay [4] it was 57.7%; in assay [5], 91.9%; in assay [6], 88.8%. Also, the inhibition was found to be 97.8% in assay [7]; 59.8% in [8]; 91.9% in assay [9]; 5.49% in assay [10]; 15.3% in assay [11]; 3.59% in assay [12]. Also, the inhibition in [13] turned out to be 30.4%; in assay [14] it was 34.4%; in assay [15] it was 80.2%; in assay [16], 79.3%; in assay [17], 87.5%; in assay [18] it was 91.2%. The values for the inhibition in [19] and in assay [20] were 90.9% and 90.5%, respectively.

By inhibition is commonly meant the drop in the measured response relative to a control, in per cent.
